Data: PubChem BioAssay (Tox21)
A number with no mark means an inactive call. Records with an inconclusive call do not appear. Entries that show only a call come without a potency. The source made the active and inactive calls. Calls follow the shape of the dose curve; as a rule, active = well fitted curve in the direction sought with a large enough effect in the repeat runs; inconclusive = weak or mixed curves; inactive = no such curve, though single readings can be large; an effect the other way counts as inactive or inconclusive.

Experiments:
[1] = Human pregnane X receptor (PXR) small molecule agonists, qHTS cell viability counter screen (AID 1346977); also: nearly all actives have a fitted effect of over 50% in size
Method in brief: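 PXR-Luc HepG2, 2,000 cells/well, 5% charcoal-stripped FBS; 5hr settle; cpd 24hr, 37C/5% CO2; CellTiter-Fluor at 23hr, read 1hr later (fluorescence).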

[2] = Caspase-3/7 induction in HepG2 cells by small molecules, qHTS assay (AID 1346978); also: nearly all actives have a fitted effect of over 15% in size
Method in brief: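 Caspase-3/7 induction was measured by Caspase-Glo 3/7 luminescence (30 min, room temperature) after a 17 hr compound exposure of wild-type HepG2 cells seeded at 2,000 per well and pre-incubated 5 hr.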

[3] = Caspase-3/7 induction in CHO-K1 cells by small molecules, qHTS assay (AID 1346980); also: nearly all actives have a fitted effect of over 15% in size
Method in brief: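 Luminescent Caspase-Glo 3/7 read (30min, room temperature) quantified apoptosis induction. Cells were wild-type CHO-K1, treated with compound for 17hr at 37 C and 5% CO2.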

[4] = Caspase-3/7 induction in HepG2 cells by small molecules, qHTS cell viability counter screen (AID 1346981); also: series mostly up to about 92 µM; nearly all actives have a fitted effect of over 30% in size
Method in brief: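 Viability determined by CellTiter-Fluor fluorescence in HepG2 wells also used for the luminescent Caspase-Glo 3/7 read. Compounds were present for 16 hr at 37 C, 5% CO2 before reagent addition.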

[5] = target: Nuclear receptor subfamily 1 group I member 2 (Homo sapiens) (UniProt O75469); test: Human pregnane X receptor (PXR) small molecule agonists, qHTS assay (AID 1346982); also: nearly all actives have a fitted effect of over 35% in size; also: potency is read from the fitted curve at half-maximal effect
Sequence of Nuclear receptor subfamily 1 group I member 2 (Homo sapiens) (O75469 whole entry, looked up): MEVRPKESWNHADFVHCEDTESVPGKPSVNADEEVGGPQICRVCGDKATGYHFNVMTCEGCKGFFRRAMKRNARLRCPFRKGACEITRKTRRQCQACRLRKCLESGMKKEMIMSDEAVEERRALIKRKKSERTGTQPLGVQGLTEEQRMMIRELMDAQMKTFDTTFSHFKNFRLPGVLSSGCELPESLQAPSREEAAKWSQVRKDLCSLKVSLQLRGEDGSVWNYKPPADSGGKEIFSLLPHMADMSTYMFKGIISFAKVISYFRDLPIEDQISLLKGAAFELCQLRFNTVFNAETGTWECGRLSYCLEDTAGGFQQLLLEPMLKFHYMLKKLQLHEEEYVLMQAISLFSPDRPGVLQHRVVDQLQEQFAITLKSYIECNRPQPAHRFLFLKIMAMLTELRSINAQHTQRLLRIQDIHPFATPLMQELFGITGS
Method in brief: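 Compound-induced hPXR transactivation of a CYP3A4 luciferase reporter was scored in HepG2 PXR-Luc cells over 24 hr at 37 C, 5% CO2, by luminescence.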

[6] = target: Cytochrome P450 2D6 (Homo sapiens) (UniProt P10635); test: Cytochrome P450 Family 2 Subfamily D Member 6 (CYP2D6) small molecule antagonists: luciferase reporter qHTS assay (AID 1671196); also: nearly all actives have a fitted effect of over 50% in size; also: potency is read from the fitted curve at half-maximal effect
Sequence of Cytochrome P450 2D6 (Homo sapiens) (P10635 whole entry, looked up): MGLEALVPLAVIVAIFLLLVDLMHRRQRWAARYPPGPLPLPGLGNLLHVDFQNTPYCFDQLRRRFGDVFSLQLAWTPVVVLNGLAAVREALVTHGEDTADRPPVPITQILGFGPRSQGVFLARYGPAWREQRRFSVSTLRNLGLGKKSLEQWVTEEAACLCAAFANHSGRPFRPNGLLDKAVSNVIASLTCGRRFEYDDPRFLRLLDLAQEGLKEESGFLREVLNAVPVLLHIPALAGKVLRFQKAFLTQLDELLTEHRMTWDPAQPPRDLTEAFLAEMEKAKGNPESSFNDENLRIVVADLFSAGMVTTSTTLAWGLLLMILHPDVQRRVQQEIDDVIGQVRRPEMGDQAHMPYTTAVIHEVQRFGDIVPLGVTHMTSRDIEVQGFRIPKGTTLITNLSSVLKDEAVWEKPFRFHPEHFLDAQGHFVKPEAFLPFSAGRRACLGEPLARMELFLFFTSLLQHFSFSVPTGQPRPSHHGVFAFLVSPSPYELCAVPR
Method in brief: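 Each well received CYP2D6 with its proluciferin substrate and chemical, sat 10 min, then got NADPH regeneration solution for 1 h at room temperature. Luminescence in RLU served as the activity measure.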

[7] = target: Cytochrome P450 2C19 (Homo sapiens) (UniProt P33261); test: Cytochrome P450 Family 2 Subfamily C Member 19 (CYP2C19) small molecule antagonists: luciferase reporter qHTS assay (AID 1671197); also: nearly all actives have a fitted effect of over 65% in size; also: potency is read from the fitted curve at half-maximal effect
Sequence of Cytochrome P450 2C19 (Homo sapiens) (P33261 whole entry, looked up): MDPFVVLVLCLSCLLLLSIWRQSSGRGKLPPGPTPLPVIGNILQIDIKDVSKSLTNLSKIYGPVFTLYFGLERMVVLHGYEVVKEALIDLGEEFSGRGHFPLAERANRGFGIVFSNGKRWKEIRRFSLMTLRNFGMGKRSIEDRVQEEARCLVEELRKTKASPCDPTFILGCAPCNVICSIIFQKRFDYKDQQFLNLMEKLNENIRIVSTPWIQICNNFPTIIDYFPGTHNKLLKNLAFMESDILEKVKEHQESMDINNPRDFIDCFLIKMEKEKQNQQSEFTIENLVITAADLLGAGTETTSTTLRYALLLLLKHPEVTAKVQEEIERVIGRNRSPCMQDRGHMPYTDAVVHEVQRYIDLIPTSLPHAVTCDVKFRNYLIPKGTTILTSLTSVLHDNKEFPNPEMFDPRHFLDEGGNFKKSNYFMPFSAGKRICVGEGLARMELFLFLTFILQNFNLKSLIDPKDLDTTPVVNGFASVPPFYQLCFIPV
Method in brief: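 Light output is proportional to CYP2C19 activity: proluciferin substrate is converted to luciferin, then detected by a luciferin detection reagent that also stops the 1 h, 37C NADPH-driven reaction. Ketoconazole serves as positive control.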

[8] = target: Cytochrome P450 2C9 (Homo sapiens) (UniProt P11712); test: Cytochrome P450 Family 2 Subfamily C Member 9 (CYP2C9) small molecule antagonists: luciferase reporter qHTS assay (AID 1671198); also: nearly all actives have a fitted effect of over 50% in size; also: potency is read from the fitted curve at half-maximal effect
Sequence of Cytochrome P450 2C9 (Homo sapiens) (P11712 whole entry, looked up): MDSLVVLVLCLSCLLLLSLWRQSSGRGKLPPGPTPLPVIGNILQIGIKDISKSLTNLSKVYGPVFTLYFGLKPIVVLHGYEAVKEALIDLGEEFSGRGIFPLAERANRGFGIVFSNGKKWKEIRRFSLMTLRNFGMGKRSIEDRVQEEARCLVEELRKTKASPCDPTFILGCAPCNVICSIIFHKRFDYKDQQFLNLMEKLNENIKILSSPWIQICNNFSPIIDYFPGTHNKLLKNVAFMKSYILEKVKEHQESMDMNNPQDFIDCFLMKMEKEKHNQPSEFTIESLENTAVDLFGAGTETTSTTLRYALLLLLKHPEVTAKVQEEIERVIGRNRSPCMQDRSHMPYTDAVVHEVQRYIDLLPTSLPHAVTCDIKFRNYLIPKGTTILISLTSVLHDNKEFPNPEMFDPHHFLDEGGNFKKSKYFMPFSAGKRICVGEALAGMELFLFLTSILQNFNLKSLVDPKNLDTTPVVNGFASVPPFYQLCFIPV
Method in brief: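 Enzyme-substrate mix preincubated with compound 10 min at room temperature; reaction started with NADPH regeneration solution, 1 h 37C. Luminescent luciferin product read after 20 min detection reagent.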

[9] = target: Cytochrome P450 1A2 (Homo sapiens) (UniProt P05177); test: Cytochrome P450 Family 1 Subfamily A Member 2 (CYP1A2) small molecule antagonists: luciferase reporter qHTS assay (AID 1671199); also: nearly all actives have a fitted effect of over 50% in size; also: potency is read from the fitted curve at half-maximal effect
Sequence of Cytochrome P450 1A2 (Homo sapiens) (P05177 whole entry, looked up): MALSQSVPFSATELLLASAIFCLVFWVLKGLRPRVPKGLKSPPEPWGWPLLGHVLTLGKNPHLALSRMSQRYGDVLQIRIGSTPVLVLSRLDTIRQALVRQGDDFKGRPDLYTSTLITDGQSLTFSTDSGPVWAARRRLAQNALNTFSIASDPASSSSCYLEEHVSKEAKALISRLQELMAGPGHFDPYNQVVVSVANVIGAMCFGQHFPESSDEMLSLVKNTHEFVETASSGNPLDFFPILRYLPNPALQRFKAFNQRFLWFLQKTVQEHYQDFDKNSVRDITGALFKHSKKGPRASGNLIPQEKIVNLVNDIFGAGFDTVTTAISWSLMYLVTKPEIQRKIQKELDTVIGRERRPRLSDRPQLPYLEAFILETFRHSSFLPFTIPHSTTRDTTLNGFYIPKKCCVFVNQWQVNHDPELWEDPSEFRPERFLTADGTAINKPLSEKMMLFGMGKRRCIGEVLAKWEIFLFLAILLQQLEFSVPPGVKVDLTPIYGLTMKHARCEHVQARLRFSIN
Method in brief: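 Enzymatic CYP1A2 assay, human, luminescent: 10 min compound–enzyme–substrate preincubation, 1 h NADPH-dependent turnover, 20 min detection step, room temperature throughout. Reduced light indicates lower CYP1A2 activity.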

[10] = target: Cytochrome P450 3A4 (Homo sapiens) (UniProt P08684); test: Cytochrome P450 Family 3 Subfamily A Member 4 (CYP3A4) small molecule antagonists: luciferase reporter qHTS assay (AID 1671201); also: nearly all actives have a fitted effect of over 50% in size; also: potency is read from the fitted curve at half-maximal effect
Sequence of Cytochrome P450 3A4 (Homo sapiens) (P08684 whole entry, looked up): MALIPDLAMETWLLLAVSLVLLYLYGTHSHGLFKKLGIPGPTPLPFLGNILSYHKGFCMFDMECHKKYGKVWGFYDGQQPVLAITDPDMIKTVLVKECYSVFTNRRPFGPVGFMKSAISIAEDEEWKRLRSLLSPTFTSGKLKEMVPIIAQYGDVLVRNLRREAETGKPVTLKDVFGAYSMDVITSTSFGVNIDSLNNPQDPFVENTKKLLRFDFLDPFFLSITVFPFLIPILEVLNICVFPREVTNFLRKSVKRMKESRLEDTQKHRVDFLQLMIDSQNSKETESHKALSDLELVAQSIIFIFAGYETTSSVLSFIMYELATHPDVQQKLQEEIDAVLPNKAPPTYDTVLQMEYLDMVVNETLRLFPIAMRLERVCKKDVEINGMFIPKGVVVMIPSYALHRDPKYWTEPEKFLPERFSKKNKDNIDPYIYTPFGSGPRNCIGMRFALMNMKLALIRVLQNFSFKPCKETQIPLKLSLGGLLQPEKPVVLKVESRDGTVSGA
Method in brief: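 Compounds in DMSO were pin-transferred onto CYP3A4 enzyme-substrate mix and held 10 min at room temperature. NADPH regenerating solution started the reaction for 1 h; luciferin detection reagent stopped it, and luminescence was read after 20 min.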

[11] = Caspase-3/7 induction in CHO-K1 cells by small molecules, qHTS cell viability counter screen (AID 1346979); also: nearly all actives have a fitted effect of over 35% in size
Method in brief: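 Cells (CHO-K1, wild type) are plated at 1,500 per well and incubated 5hr. Test compounds in DMSO are then pinned in, followed by 16hr at 37C and 5% CO2. Viability is read by CellTiter-Fluor fluorescence after 1hr.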

[12] = target: Nuclear receptor subfamily 1 group I member 2 (Rattus norvegicus) (UniProt Q9R1A7); test: Rat pregnane X receptor (rPXR) activation by small molecules, qHTS assay (AID 1346983); conditions: rPXR luciferase reporter cells, One-Glo luminescence, 24 h; stronger effect = higher value; also: nearly all actives have a fitted effect of over 20% in size
Sequence of Nuclear receptor subfamily 1 group I member 2 (Rattus norvegicus) (Q9R1A7 whole entry, looked up): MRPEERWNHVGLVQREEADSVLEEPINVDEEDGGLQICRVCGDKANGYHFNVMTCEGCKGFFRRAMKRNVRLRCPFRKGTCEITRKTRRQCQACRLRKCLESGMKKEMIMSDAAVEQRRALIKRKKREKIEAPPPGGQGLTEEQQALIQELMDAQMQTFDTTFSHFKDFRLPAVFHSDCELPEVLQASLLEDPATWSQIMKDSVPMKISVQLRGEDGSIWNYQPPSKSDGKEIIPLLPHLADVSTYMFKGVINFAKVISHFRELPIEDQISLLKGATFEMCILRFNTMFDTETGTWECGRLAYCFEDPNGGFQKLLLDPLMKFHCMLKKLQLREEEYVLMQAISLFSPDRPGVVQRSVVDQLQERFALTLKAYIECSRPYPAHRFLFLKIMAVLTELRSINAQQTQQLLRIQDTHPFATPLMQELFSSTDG
Method in brief: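 Luminescent readout (One-Glo luciferase, 30 min room temperature) followed 24 hr compound treatment at 37 C of rPXR cells plated 2,000 per well and preincubated 5hr; qHTS format with compounds delivered in DMSO.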

[13] = target: Voltage-gated inwardly rectifying potassium channel KCNH2 (Homo sapiens) (UniProt Q12809); test: Human Ether-a-go-go-Related Gene (hERG) channel small molecule antagonists: fluorescence cell-based qHTS assay (AID 1671200)
Sequence of Voltage-gated inwardly rectifying potassium channel KCNH2 (Homo sapiens) (Q12809 whole entry, looked up): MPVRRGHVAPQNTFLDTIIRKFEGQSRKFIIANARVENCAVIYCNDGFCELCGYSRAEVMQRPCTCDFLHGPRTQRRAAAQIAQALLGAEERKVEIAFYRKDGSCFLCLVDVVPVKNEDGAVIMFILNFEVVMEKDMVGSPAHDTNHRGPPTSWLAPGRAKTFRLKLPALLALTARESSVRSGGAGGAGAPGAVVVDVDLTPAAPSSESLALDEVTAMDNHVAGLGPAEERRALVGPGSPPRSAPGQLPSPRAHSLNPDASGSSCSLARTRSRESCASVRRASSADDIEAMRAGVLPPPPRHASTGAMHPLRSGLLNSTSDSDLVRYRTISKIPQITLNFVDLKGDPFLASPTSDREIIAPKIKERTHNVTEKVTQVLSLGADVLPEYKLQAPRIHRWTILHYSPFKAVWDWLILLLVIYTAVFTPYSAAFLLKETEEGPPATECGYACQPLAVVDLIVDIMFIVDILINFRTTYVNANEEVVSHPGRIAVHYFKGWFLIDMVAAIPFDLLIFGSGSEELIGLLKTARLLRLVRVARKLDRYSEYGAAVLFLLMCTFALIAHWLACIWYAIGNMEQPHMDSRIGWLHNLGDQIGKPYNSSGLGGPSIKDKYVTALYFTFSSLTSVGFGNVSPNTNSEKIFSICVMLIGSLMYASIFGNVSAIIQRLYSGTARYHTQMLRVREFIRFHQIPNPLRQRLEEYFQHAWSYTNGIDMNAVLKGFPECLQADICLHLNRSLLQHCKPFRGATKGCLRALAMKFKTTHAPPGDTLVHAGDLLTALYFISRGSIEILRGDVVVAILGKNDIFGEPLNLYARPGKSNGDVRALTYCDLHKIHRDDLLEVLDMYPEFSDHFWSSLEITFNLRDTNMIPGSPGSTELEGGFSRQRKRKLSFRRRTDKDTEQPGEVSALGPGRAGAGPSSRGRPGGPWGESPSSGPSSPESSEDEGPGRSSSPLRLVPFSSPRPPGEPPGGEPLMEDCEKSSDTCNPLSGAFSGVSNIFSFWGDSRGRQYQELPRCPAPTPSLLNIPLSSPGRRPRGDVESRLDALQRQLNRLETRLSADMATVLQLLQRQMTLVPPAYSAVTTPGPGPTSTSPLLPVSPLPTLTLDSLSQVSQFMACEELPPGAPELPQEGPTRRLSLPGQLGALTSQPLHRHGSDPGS
Method in brief: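 Channel function was assessed by thallium flux. Cells seeded the previous day and kept at 37 C took up FluxOR II dye over 1 h in the dark at room temperature, then sat another 10 min before stimulation.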

[14] = target: Nuclear receptor subfamily 1 group I member 2 (Homo sapiens) (UniProt O75469); test: CYP3A4 induction through human pregnane X receptor (PXR) by small molecules, qHTS assay (AID 1346984); also: nearly all actives have a fitted effect of over 40% in size
Method in brief: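 Readings come from a luciferase reporter: DPX-2 cells, which are HepG2 cotransfected with PXR and a CYP3A4-promoter construct, were exposed to test compounds for 24 h at 37C before One-Glo detection.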

[15] = target: Nuclear receptor subfamily 1 group I member 2 (Homo sapiens) (UniProt O75469); test: Human pregnane X receptor (PXR) activation by small molecules, qHTS assay (AID 1346985); also: nearly all actives have a fitted effect of over 40% in size
Method in brief: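 DPX-2 cells (HepG2 co-transfected with a PXR response element and a CYP3A4-promoter luciferase construct) were seeded at 2,000 per well, rested 5 hr at 37C, then exposed to DMSO-dissolved compounds for 24 hr. Activation was read as luciferase luminescence.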

CNS(=O)(=O)CCc1ccc2[nH]cc(C3CCN(C)CC3)c2c1
Potency [1]: inactive | Potency [2]: inactive | outcome [3]: inactive | Potency [4]: inactive | Potency [5]: inactive | Potency [6]: 34.7 µM (active) | Potency [7]: inactive | Potency [8]: inactive | Potency [9]: inactive | Potency [10]: inactive

Cc1ccccc1OCC(O)CO (configuration not stated)
Potency [1]: inactive | Potency [2]: inactive | Potency [11]: inactive | outcome [3]: inactive | max activation [12]: -0.0648% | Potency [9]: 27.5 µM (active) | Potency [13]: inactive

O=C(O)Cc1cn(-c2ccccc2)nc1-c1ccc(Cl)cc1
Potency [1]: inactive | Potency [2]: inactive | outcome [3]: inactive | Potency [4]: inactive | Potency [5]: inactive | max activation [12]: -1.93% | Potency [14]: inactive | Potency [15]: inactive | Potency [6]: inactive | Potency [8]: 5.49 µM (active) | Potency [9]: inactive | Potency [13]: inactive

CC1=CCC(C(C)C)=CC1
Potency [1]: inactive | Potency [2]: inactive | outcome [3]: inactive | Potency [4]: inactive | Potency [5]: inactive | Potency [6]: inactive | Potency [7]: inactive | Potency [8]: inactive

C=C(C)C1CCC(C)(O)CC1 (configuration not stated)
Potency [1]: inactive | Potency [2]: inactive | outcome [3]: inactive | Potency [4]: inactive | Potency [5]: inactive | Potency [6]: inactive | Potency [7]: inactive | Potency [9]: inactive | Potency [13]: inactive | Potency [10]: inactive

C=C(C)C(=O)OCC(C)(C)COC(=O)C(=C)C
Potency [1]: inactive | Potency [2]: inactive | Potency [11]: inactive | outcome [3]: inactive | Potency [5]: inactive | Potency [7]: inactive | Potency [8]: inactive | Potency [13]: inactive | Potency [10]: inactive

CC(C)(C)NC(N)=O
Potency [1]: inactive | Potency [2]: inactive | outcome [3]: inactive | Potency [4]: inactive | Potency [5]: inactive | Potency [6]: inactive | Potency [7]: 71 µM (active) | Potency [9]: 17.8 µM (active) | Potency [13]: inactive | Potency [10]: inactive

Cc1ccc(S(=O)(=O)O)c(C)c1
Potency [1]: inactive | Potency [2]: inactive | outcome [3]: inactive | Potency [4]: inactive | Potency [5]: inactive | Potency [6]: inactive | Potency [7]: inactive | Potency [8]: inactive | Potency [9]: inactive | Potency [13]: inactive | Potency [10]: inactive

CC(=O)/C=C/C1C(C)=CCC(C)C1(C)C (configuration not stated)
Potency [1]: inactive | Potency [2]: inactive | outcome [3]: inactive | Potency [4]: inactive | Potency [5]: 19.3 µM (active) | Potency [6]: inactive | Potency [7]: 10 µM (active) | Potency [13]: inactive | Potency [10]: 25.2 µM (active)

COc1ccc(Br)c(C)c1
Potency [1]: inactive | Potency [2]: inactive | outcome [3]: inactive | Potency [4]: inactive | Potency [5]: inactive | Potency [6]: inactive | Potency [7]: 36 µM (active) | Potency [8]: inactive | Potency [9]: 32 µM (active) | Potency [13]: inactive | Potency [10]: inactive

O=C(O)CCSSCCC(=O)O
Potency [1]: inactive | Potency [2]: inactive | Potency [11]: inactive | outcome [3]: inactive | Potency [6]: inactive | Potency [7]: inactive | Potency [8]: inactive | Potency [13]: inactive | Potency [10]: inactive

CC1(C)S[C@@H]2[C@H](N=CN3CCCCCC3)C(=O)N2[C@H]1C(=O)O
Potency [1]: inactive | Potency [2]: inactive | outcome [3]: inactive | Potency [4]: inactive | Potency [5]: inactive | max activation [12]: -0.392% | Potency [14]: inactive | Potency [15]: inactive | Potency [6]: inactive | Potency [7]: inactive | Potency [8]: inactive | Potency [9]: inactive | Potency [13]: inactive | Potency [10]: inactive

O=C1c2ccccc2C(=O)N1CCl
Potency [1]: inactive | Potency [2]: inactive | Potency [11]: inactive | outcome [3]: inactive | Potency [7]: inactive | Potency [8]: inactive | Potency [10]: inactive

CN(CCOc1ccc(NS(C)(=O)=O)cc1)CCc1ccc(NS(C)(=O)=O)cc1
Potency [1]: inactive | Potency [2]: inactive | outcome [3]: inactive | Potency [4]: inactive | Potency [5]: inactive | max activation [12]: -6.17% | Potency [14]: inactive | Potency [7]: inactive | Potency [8]: inactive | Potency [9]: inactive

O=C(O)c1cc(Br)c(O)c(Br)c1
Potency [1]: inactive | Potency [2]: inactive | Potency [11]: inactive | outcome [3]: inactive | Potency [5]: inactive | Potency [7]: 7.96 µM (active) | Potency [8]: 71 µM (active) | Potency [9]: 39.9 µM (active) | Potency [13]: inactive | Potency [10]: inactive

Cc1ccc(C=O)cc1C
Potency [1]: inactive | Potency [2]: inactive | Potency [11]: inactive | outcome [3]: inactive | Potency [5]: inactive | Potency [9]: 35.6 µM (active) | Potency [10]: inactive

CC(C)(C)c1nnc(NS(=O)(=O)c2ccc(N)cc2)s1
Potency [1]: inactive | Potency [2]: inactive | Potency [11]: inactive | outcome [3]: inactive | Potency [5]: inactive | Potency [7]: inactive | Potency [9]: inactive | Potency [13]: inactive
